# Compound activity deposited in PubChem BioAssay by National Center for Advancing Translational Sciences (NCATS).
# L3MBTL1 inh: inhibitors of human L3MBTL1. Q9Y468. AlphaScreen L3MBTL1–H3K9me1 peptide binding. Potency, µM (highest dose often 57.1 µM), for the others: at the top dose activity, negative = inhibition, hits mostly inhibitors. 230,000 compounds, 0.66% hits. AID 485360; note: % is set by controls: 0 for no effect and ±100 for the full control effect; nearly all actives have a fitted effect of over 60% in size
#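 First, the protein-peptide complex forms for 30 min at room temperature (L3MBTL1 50 nM, biotinylated H3K9me1 peptide 75 nM). Next, compounds are pin-transferred and incubated 30 min. Finally, AlphaScreen beads are added and read after 30 min.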
# G9a block: inhibitors of human histone lysine methyltransferase G9a; 350,000 compounds, 8.8% hits; G9a H3K9 monomethylation, AlphaScreen, 2 h; AID 504332; Q96KQ7; Potency, µM (titrated, usually from 102 µM), without a hit: at the top dose activity, negative = inhibition, actives largely listed as inhibitors; note: % is set by controls: 0 for no effect and ±100 for the full control effect; nearly all actives have a fitted effect of over 75% in size
#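 G9a (20 nM) preincubated 15 min RT with compounds, then 500 nM biotinylated H3K9 peptide and 20 uM SAM added; 2 h RT reaction. Monomethyl-H3K9 product detected by AlphaScreen with anti-H3K9me1 antibody, streptavidin donor and anti-rabbit IgG acceptor beads.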
# JMJD2A Tudor: blocks the human JMJD2A Tudor domain | O75164 | AlphaScreen JMJD2A-Tudor / H3K4me3 peptide binding | Potency, µM (top dose mostly 114 µM), for the others: at the top dose activity change, negative = inhibition, most hits filed as inhibitors | 390,000 compounds, 4.4% hits; note: % is set by controls: 0 for no effect and ±100 for the full control effect; nearly all actives have a fitted effect of over 50% in size
# HP1b chromo inh: inhibitors of HP1-beta chromodomain binding to methylated histone tails | P83916 | AlphaScreen HP1-beta / biotin-H3K9me3 peptide binding | Potency, µM (series often up to 114 µM), for inactives: at the top dose activity change, negative = inhibition, actives largely listed as inhibitors | 390,000 compounds, 0.56% hits | AID 540317; note: nearly all actives have a fitted effect of over 70% in size
#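 HP1-beta protein (50 nM final) preincubated 30 min at room temperature with biotinylated H3(1-18)K9me3 peptide (50 nM) in PBS pH 7.4, 0.01% Tween-20, then compound added for 30 min. AlphaScreen streptavidin donor/nickel chelate acceptor beads (10 ug/mL final), 30 min dark, luminescence read.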
# BAZ2B inh: inhibitors of human BAZ2B bromodomain; Q9UIF8; AlphaScreen BAZ2B-H3K14Ac peptide displacement; Potency, µM (titrated, usually from 114 µM), for inactives: at the highest dose activity change, negative = inhibition, actives largely listed as inhibitors; 360,000 compounds, 4.4% hits; AID 504333; note: % is set by controls: 0 for no effect and ±100 for the full control effect; nearly all actives have a fitted effect of over 60% in size
#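 AlphaScreen displacement of biotin-H3(5-23)K14Ac peptide (50 nM final) from BAZ2B (50 nM final) in PBS pH 7.4, 0.01% Tween-20; complex preformed 30 min RT, then compounds (top 110 uM) 30 min RT, beads 20 min dark.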
# An asterisk follows results filed as active; ? = inconclusive; . = no result given; [ ] = another dose, or the depositor's remark. In the library only some 11% were active in any assay of this set; here they are far more common. Calls come from the whole dose curve; as a rule, active = well fitted inhibition curve with a large enough effect; inconclusive = small, poorly fitted or top-dose-only effect; inactive = no such curve, though single readings can be large or run the other way. Potency is the fitted concentration of half-maximal effect.
SMILES,L3MBTL1 inh,G9a block,JMJD2A Tudor,HP1b chromo inh,BAZ2B inh
O=C(NCC1CCCO1)c1cccc(S(=O)(=O)NCc2ccccc2)c1 (centres undefined),.,?,-18%,34%,7%
Cc1ccc(CNCC(=O)Nc2ccc(N3CCOCC3)cc2)cc1,-5%,.,1.4µM*,40µM*,35µM*
Cc1ccc(-c2nc(CS(=O)(=O)CC(=O)NCCc3ccccc3)c(C)o2)cc1,.,-2%[59 µM],-14%,20%,-2%
Cc1cnc(CN2CCc3c([nH]c4ccccc34)C2C2CCCCC2)[nH]1 (centres undefined),0%,-3%,-20%[57.1 µM],-6%,-18%
O=C(Oc1ccc(Br)cc1C(=S)N1CCOCC1)c1ccccc1,.,45µM*,-20%,-15%,10%
COc1cc(OC)c(NC(=O)c2ccc3c(c2)N(Cc2ccc(C)cc2)CCS3)cc1Cl,.,1%[59 µM],-6%,51%,-12%
COc1ccc(S(=O)(=O)Nc2cc(C(C)C)c(O)cc2C)cc1,.,-27%[12.7 µM],-15%,10%,-1%
COc1ccc(OC)c(NC(=O)C(CC(=O)O)NCc2ccco2)c1 (centres undefined),-6%,?,45µM*,-12%,-31%
CC1(C)CC(=O)C(=Cc2cn(CCC#N)nc2-c2ccc(F)cc2)C(=O)C1,5%,10µM*,-3%,48%,-3%
N#Cc1ccccc1S(=O)(=O)N1CCN(CC(O)c2ccccc2)CC1 (centres undefined),8%,16µM*,2.2µM*,45µM*,50µM*
N#CC1=C(N)SC(N)=C(C#N)C1c1ccc(C(F)(F)F)cc1,0%,2.5µM*,.,.,-31%
Cc1cccc(NC(=O)CN2C(=O)C(c3ccc(F)cc3)=NC23CCCCCC3)c1C,.,9%[59 µM],-14%,29%,-3%
Cc1ccc(N2CC(NC(=O)c3ccc(S(=O)(=O)N4CCCC4)cc3)CC2=O)cc1C (centres undefined),.,0%[59 µM],-2%,28%,1%
COc1ccc(CNC(=O)c2oc3c(c2C)-c2nn(Cc4ccc(Cl)cc4)cc2CC3)cc1,.,3%[59 µM],-6%,31%,-14%
COc1cccc(N=CNc2cccc(OC)c2)c1,.,.,50µM*,-20%,.
Cc1ccccc1-c1nnc(SCC(=O)N2CCCc3ccccc32)o1,.,4%[59 µM],29%,62%,23%
O=C(O)C1Cc2ccccc2CN1C(=O)COc1ccc(Cl)cc1Cl (centres undefined),.,25µM*,-17%,12%,-31%
CCCC(C(=O)NC1CCCC1)N(C(=O)Cn1nnc(-c2ccc(C)o2)n1)C1CCCC1 (centres undefined),-12%,11µM*,-31%,12%,-3%
COc1ccc(C(C)=O)cc1COC(=O)c1cc2ccccc2cc1O,.,45µM*,-19%,-13%,-2%
Cc1cccc(N2CCN(C(=O)c3cc4c(=O)[nH]c5ccc(C)cc5c4s3)CC2C)c1 (centres undefined),.,?,-33%,0%,?
CNC(C)C#Cc1c(-c2cc(OC)c(OC)c(OC)c2)noc1C (centres undefined),-9%,32µM*,?,6%,?
C#CCOc1c(Br)cc(/C=N/O)cc1OCC,.,29%[59 µM],-1%,27%,5%
O=C(NC1(C(F)(F)F)C(=O)Nc2c1c(=O)[nH]c(=O)n2Cc1ccco1)C1CCCCC1 (centres undefined),.,79µM*,79µM*,3%,3%
FC(F)(F)c1nc2cc3nc4ccccc4[nH]c3cc2n1,-24%,40µM*,-12%,11%,-23%
CCn1cc([N+](=O)[O-])c(C(=O)N2N=C(c3ccc(O)c(OC)c3)CC2c2ccccc2O)n1 (centres undefined),-1%,40µM*,-28%,-21%,-6%
CC(=O)N(/N=C1\Sc2ccccc2C1=O)c1cccc(C)c1,-18%,?,-34%,-16%,40µM*
COc1cc(CN2CCCCCC2)cc(OC)c1,-2%,13%,-6%,32%,0%
